According to publication PMC4242493, “Sequence specificity incompletely defines the genome-wide occupancy of Myc”:
Over roughly 33,000 sequences, “normalized occupancy” has its median near 0.075; the highest 2% begin near 0.095. The sample holds the highest values, similar sequences and a random draw of the others, so the mix is not that of the screen.

Molecular target: MaxL homodimer (Homo sapiens, UniProt P61244 1-160)
Assay: universal protein-binding microarray (PBM); PBS-based mixture, 10 nM His-tagged protein dimer, 2% milk, 200 ng/uL BSA, 50 ng/uL salmon testes DNA, 0.02% TX-100; detection with Alexa 488 anti-His antibody;; high values mean tight binding
Details: protein: recombinant; tags: C-terminal His-tag (pET21a); chain copies: 2; dsDNA, one strand shown
Procedure, shortened: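 A His-tagged protein dimer at 10 nM was incubated on Agilent 4 x 44 K arrays of the 'all 10-mer' universal design, then labelled with 10 ng/μL fluorophore-conjugated anti-His antibody and scanned on a GenePix 4400A. A fluorescence intensity was assigned to each 8-mer. Binding occupancy is each such intensity normalised to that of the highest-ranked one.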

Sequence of MaxL homodimer (P61244 whole entry): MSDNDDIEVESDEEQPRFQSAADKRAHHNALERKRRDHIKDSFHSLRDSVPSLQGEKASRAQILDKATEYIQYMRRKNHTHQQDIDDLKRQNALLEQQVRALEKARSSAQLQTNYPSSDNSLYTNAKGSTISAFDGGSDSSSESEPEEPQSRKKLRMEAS

| Sequence | binding signal [normalized occupancy] |
| --- | --- |
| ATCACATA | 0.0859 |
| CCCTTATA | 0.0809 |
| AGGTGGTA | 0.0821 |
| ACCCACGT | 0.0984 |
| AACGTGTC | 0.101 |
| CCATGCAG | 0.0965 |
| TGCATGAA | 0.0821 |
| ATGTGAAA | 0.0872 |
| ACATGTGA | 0.166 |
| CACACGTG | 0.553 |
| CCTCGTGA | 0.125 |
| CCTTAGCC | 0.0725 |
| ACCGCGCG | 0.0856 |
| CTTTTTGA | 0.0761 |
| GGTGGGAC | 0.0719 |
| CACACGCG | 0.124 |
| ACGCACGA | 0.091 |
| TCTTGTAA | 0.0718 |
| AGGCGAGG | 0.0752 |
| CACCACGA | 0.082 |
| CCGCACGG | 0.0742 |
| ACAGGCAT | 0.0804 |
| ACCAAGCG | 0.0722 |
| AAAGCGCG | 0.0769 |
| ACTCGTCA | 0.0793 |

| Sequence | binding signal [normalized occupancy] |
| --- | --- |
| AGAGCGAG | 0.0719 |
| AGACTTGG | 0.0722 |
| TCATGGCA | 0.0816 |
| CGTGGTCA | 0.102 |
| ACGTGTCT | 0.0997 |
| GTGTGCAA | 0.0818 |
| AGACTGTA | 0.0748 |
| GAGCATAA | 0.0797 |
| ATGACAGC | 0.0803 |
| GGAATAAA | 0.0741 |
| GAACACAA | 0.0743 |
| ACGCGCGG | 0.0929 |
| CCTACAGC | 0.0762 |
| CTCATGTC | 0.0928 |
| CGTGTGTA | 0.0944 |
| TACTAATA | 0.0814 |
| ATTCAGCA | 0.0725 |
| GGTCCCGA | 0.0733 |
| CATCACGG | 0.0829 |
| ATGGCAGG | 0.0815 |
| GTGGAAAA | 0.0879 |
| ACATGCCA | 0.0967 |
| CAGAAGAC | 0.0718 |
| TACGGGCA | 0.0723 |
| AGTGTTCA | 0.0774 |

| Sequence | binding signal [normalized occupancy] |
| --- | --- |
| AGGACCAT | 0.0823 |
| TGATAGAA | 0.0854 |
| CCCGTCCC | 0.0747 |
| AATGCTCG | 0.0783 |
| ACTTGTAG | 0.073 |
| CACCCGTA | 0.0782 |
| CATTTGAG | 0.0913 |
| CGGTGTAC | 0.0764 |
| CGCATGGA | 0.106 |
| GAACACAC | 0.0767 |
| ATAGCATC | 0.0799 |
| AAACTAAC | 0.0741 |
| ACAGCTAT | 0.0762 |
| CAGCACGA | 0.0909 |
| ATGAAGCA | 0.082 |
| ACCACATA | 0.0854 |
| GAGGCAGA | 0.0719 |
| ACATGCTA | 0.106 |
| CCGAGTAG | 0.0732 |
| GACATTGA | 0.078 |
| CAATCTCG | 0.0753 |
| GATTTTTA | 0.0759 |
| CATATGCA | 0.0978 |
| ACATCAGT | 0.0736 |
| AGTTTGAA | 0.0729 |

| Sequence | binding signal [normalized occupancy] |
| --- | --- |
| ACATGAGT | 0.09 |
| AGTCATGG | 0.0855 |
| CGATTTCA | 0.072 |
| ATGCTATA | 0.0889 |
| ACCGTGCC | 0.0756 |
| AGCGCACG | 0.0877 |
| AGCATGCA | 0.114 |
| TACTTATA | 0.0836 |
| AAACACGA | 0.0848 |
| GACGTTTA | 0.0757 |
| GAACATAC | 0.0829 |
| TACGCGGA | 0.0723 |
| CATCGTGC | 0.0886 |
| CACGATGG | 0.0884 |
| ACGTGAGC | 0.107 |
| AAAACGAG | 0.0747 |
| AAGGAAAG | 0.0804 |
| ACTCATGG | 0.0945 |
| GACATCCC | 0.0774 |
| ATGACTAC | 0.0811 |
| CACCACGC | 0.119 |
| ACCGTGCG | 0.0828 |
| GCGTGTAA | 0.0923 |
| CGCATGTA | 0.105 |
| AGCATGAG | 0.102 |

| Sequence | binding signal [normalized occupancy] |
| --- | --- |
| ACACATTC | 0.0866 |
| GCATGCCA | 0.108 |
| AAACACGC | 0.0929 |
| ATGAGTAC | 0.0839 |
| CGTACGGC | 0.0778 |
| ATAAGTAA | 0.0793 |
| CTCGTGCC | 0.0909 |
| GTTCCACA | 0.0784 |
| ATCACATG | 0.158 |
| AATAGTAA | 0.0776 |
| GACATGCA | 0.0909 |
| TGACTCAA | 0.0763 |
| GCCTCTCC | 0.076 |
| ACCGTGGG | 0.0732 |
| CCGTGTTA | 0.0848 |
| ACTACTAT | 0.0796 |
| ACACAGTC | 0.0783 |
| CGCATGAC | 0.105 |
| AAGGGGAC | 0.0746 |
| CCGTGACC | 0.075 |
| AAACGTAG | 0.0771 |
| ATGAAGGG | 0.0755 |
| CATGCCGC | 0.105 |
| AGTGTGGC | 0.0795 |
| GACCTTAC | 0.0765 |

| Sequence | binding signal [normalized occupancy] |
| --- | --- |
| CTCCATGA | 0.0798 |
| GTGTGATA | 0.0856 |
| CTCGTGCA | 0.1 |
| AGTGCTGC | 0.072 |
| ATGTGGTA | 0.0922 |
| AACAAGAA | 0.0753 |
| AACTTGCC | 0.0757 |
| ATGTGACG | 0.0922 |
| GCAACAGA | 0.0747 |
| ATGTCACA | 0.0852 |
| CCCCGTTA | 0.0766 |
| CCGTCTAA | 0.0757 |
| GGGGAACA | 0.081 |
| GACGTTGA | 0.0764 |
| CTACGCAC | 0.0773 |
| TGCCAGAA | 0.0775 |
| CGCGCGGA | 0.0836 |
| ACCACGAG | 0.115 |
| ATAACGCC | 0.0792 |
| GACCACCA | 0.0803 |
| AGATGCGC | 0.077 |
| GCCTACAA | 0.075 |
| GAGTGATA | 0.0802 |
| TATGTGCA | 0.084 |
| TCAAATAA | 0.0786 |

| Sequence | binding signal [normalized occupancy] |
| --- | --- |
| CCTTAACC | 0.0754 |
| GTGAGTGA | 0.0775 |
| GACCATGC | 0.109 |
| CATCATGC | 0.0995 |
| GCCATGCC | 0.0963 |
| CACGTTGG | 0.122 |
| CAATTAAA | 0.0744 |
| GATGCATC | 0.0787 |
| CAACCGTC | 0.075 |
| AATGCAAC | 0.0776 |
| CCATGTGA | 0.154 |
| GACCACGA | 0.0865 |
| CGCGTGGA | 0.147 |
| GAGTTGCC | 0.0729 |
| AGCGCGCG | 0.0841 |
| AATCATGC | 0.0958 |
| CCGTCATC | 0.0727 |
| GGCCACGA | 0.0815 |
| CAACGCGC | 0.0787 |
| AGCATGTG | 0.164 |
| CACAACCA | 0.0825 |
| ACGGTGGC | 0.079 |
